Screens as filed in PubChem.
Nrf2 block = blocks Nrf2 signaling. A549 ARE-Fluc reporter, luciferase luminescence, 18-24 h. Potency, µM (highest dose often 46 µM), hits mostly inhibitors. 360,000 compounds, 2.1% hits. AID 504444; further: nearly all actives have a fitted effect of over 60% in size
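Nrf2 function is reported as luminescence of an ARE-controlled luciferase in A549 cells. Compounds were tested at several concentrations, and a CellTiter-Fluor read on the same wells flagged cytotoxicity.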
TrxR1 substrate = is turned over as a substrate by rat TrxR1 | purified TrxR1 substrate turnover, NADPH consumption readout | Potency, µM (top dose mostly 114 µM) | 390,000 compounds, 0.01% hits | AID 588456; further: nearly all actives have a fitted effect of over 50% in size
Target sequence (O89049 whole entry, looked up): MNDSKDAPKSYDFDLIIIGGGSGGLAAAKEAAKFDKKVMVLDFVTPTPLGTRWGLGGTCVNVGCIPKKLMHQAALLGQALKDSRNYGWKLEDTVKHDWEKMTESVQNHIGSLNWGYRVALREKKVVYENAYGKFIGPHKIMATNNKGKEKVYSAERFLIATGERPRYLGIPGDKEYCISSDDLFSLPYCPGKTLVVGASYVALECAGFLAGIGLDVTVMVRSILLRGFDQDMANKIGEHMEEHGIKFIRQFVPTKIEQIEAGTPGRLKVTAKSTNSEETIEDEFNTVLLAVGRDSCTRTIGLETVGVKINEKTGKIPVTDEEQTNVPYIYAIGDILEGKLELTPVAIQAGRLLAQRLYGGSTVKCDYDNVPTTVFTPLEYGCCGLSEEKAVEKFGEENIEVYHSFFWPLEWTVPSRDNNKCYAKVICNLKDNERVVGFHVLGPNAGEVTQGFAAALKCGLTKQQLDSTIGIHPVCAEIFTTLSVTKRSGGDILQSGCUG
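Rat TrxR1, dispensed at 90 nM, was prereduced with 400 uM NADPH (final) for 5 min at ~22 deg C, then incubated with compound 15 min before 400 uM selenite. A first-read NADPH fluorescence drop versus no-compound background flagged substrates.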
Mito fusion yeast = mitochondrial division inhibition or fusion activation; AID 485298; 320,000 compounds, 0.23% hits; S. cerevisiae fusion-defective mutant growth rescue, CellTiterGlo 48 h; Potency, µM (doses to about 46.1 µM), most hits filed as activators; further: nearly all actives have a fitted effect of over 45% in size
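Growth-rescue viability read-out: after 48 h at the non-permissive 37C in glycerol/ethanol YPEG, yeast mitochondrial fusion mutants are measured by CellTiterGlo luminescence; compounds (23 nl pinned per well) restoring growth score as division inhibitors or fusion activators.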
rTrxR1 inhibitor = rat TrxR1 inhibition. O89049. recombinant rTrxR1, NADPH fluorescence consumption, selenite substrate. Potency, µM (doses to about 114 µM), hits mostly inhibitors. 390,000 compounds, 1% hits. AID 588453; further: nearly all actives have a fitted effect of over 65% in size
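Rat TrxR1 (90 nM in the dispensed reagent) was pre-reduced with 400 uM NADPH for 5 min at room temperature, then incubated with compound for 15 min. After 400 uM selenite was added, NADPH fluorescence (Ex 340/Em 450 nm) was followed for 8 min.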
mIDH1 inhibitor = blocks human mutant IDH1 R132H enzyme; O75874; IDH1-R132H enzyme, NADPH consumption, diaphorase/resazurin fluorescence; Potency, µM (titrated, usually from 76.6 µM), usual class: inhibitors; 390,000 compounds, 0.093% hits; AID 602179; further: nearly all actives have a fitted effect of over 65% in size
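IDH1-R132H (0.5 ug/mL) preincubated 30 min with compound, then NADPH (0.016 mM) and alpha-KG (2 mM) added; 80 min at RT, pH 7.5. Remaining NADPH coupled via diaphorase/resazurin to fluorescence (540/590 nm); concentration-response curves normalized to no-enzyme control.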
A549 viability = counter-screen for Nrf2 inhibitors: cytotoxicity in A549 cells; A549 ARE-Fluc cells, CellTiter-Fluor viability, 18-24 h; Potency, µM (titrated, usually from 46 µM), actives largely listed as inhibitors; 390,000 compounds, 0.16% hits; AID 504648
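A549 ARE-Fluc cells in 5% FBS OPTI-MEM, 5000 cells/well, rested 2 h then exposed to compounds in concentration-response for 18-24 h at 37 °C. Viability by CellTiter-Fluor fluorescence (Ex 405/Em 525) after 30 min; luciferase luminescence (BugLite, 15 min, RT) read afterwards.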
A number is an active result; . = inactive; ? = inconclusive; / = no result given; [ ] = remark or other dose. In the library only some 3.1% were active in any assay of this set; here they are far more common. The call rests on the fitted dose curve; in most records, active means well fitted curve in the direction sought with a large enough effect; inconclusive means small, poorly fitted or top-dose-only effect, or another doubt; inactive means no such curve, though single readings can be large; an effect the other way counts as inactive or inconclusive.

SMILES | Nrf2 block | TrxR1 substrate | Mito fusion yeast | rTrxR1 inhibitor | mIDH1 inhibitor | A549 viability
CCc1ccc(OCC(=O)NNC(=S)NC(=O)C2CC2)c(Br)c1 | 6.51µM | . | . | ? | . | .
O=C(CCC1N=C2c3ccccc3N=C(SCc3cccc(Cl)c3)N2C1=O)NCc1ccco1 (stereo not drawn) | . | . | . | . | . | .
CCc1ccc(-c2nc(-c3cc4ccccc4oc3=O)sc2C)cc1 | / | . | / | . | . | .
CC(CCc1ccc(O)cc1)NCCC(c1ccccc1)c1ccccc1 (stereo not drawn) | . | . | . | . | . | .
O=C1C(Cl)=C(N2CCCCC2)C(=O)C(Cl)=C1c1cnc(N2CCCCC2)s1 | . | . | . | 1.8µM | . | /
O=S(=O)(c1ccc(Cl)cc1)c1ccccn1 | . | . | . | . | . | .
Cc1cc2c(s1)c1cnn(Cc3cc(F)ccc3C)c(=O)c1n2C | . | / | / | / | / | .
O=C(Cc1ccccc1)Nc1cccc(N2C(=O)C=CC2=O)c1 | ? | . | . | 3.5µM | . | .
CN(C)c1cc(N2CCOCC2)nc(C#N)n1 | / | . | / | . | / | /
CC1CC(=O)c2c(cc3c(-c4c(O)cc(O)c5c(O)c6c(cc45)OC(C)CC6=O)c(O)cc(O)c3c2O)O1 (stereo not drawn) | 12µM | . | . | . | . | ?
CCCN1C(C(=O)c2ccccc2)=C(OC(=O)c2ccc(F)cc2)c2ccccc2S1(=O)=O | ? | . | / | . | . | ?
O=C(CNC(=O)c1ccccc1)Sc1ccccc1 | . | . | / | 13µM | . | .
COc1cc(-c2ccc3ncnc(NCCc4cnc[nH]4)c3c2)cc(OC)c1OC | ? | / | / | / | / | .
O=C(CC1SC(=Nc2ccc(OC(F)F)cc2)N(CCC2=CCCCC2)C1=O)Nc1ccccc1F (stereo not drawn) | 21µM | . | . | . | . | .
O=C(NC1CCCCC1)C(c1ccc(F)cc1)N(Cc1ccco1)C(=O)c1ccccn1 (stereo not drawn) | . | . | . | . | . | .
Cc1ccc(NS(=O)(=O)c2ccc3c(c2)CCC(C)(C)O3)cc1C | 23µM | / | / | / | / | .
COc1ccc(Cn2cccc(NC(=O)Nc3ccc(F)cc3)c2=O)cc1 | ? | . | . | . | . | .
COc1ccc(CS(=O)(=O)/C(Cl)=C(/Cl)C(=O)Nc2ccc(OC)nc2)cc1 | 16µM | . | . | ? | . | 21µM
Cc1ccc(NC(=O)CSc2nnc(-c3ccco3)c(-c3ccco3)n2)cc1 | ? | . | . | 1µM | . | ?
O=C1CCc2cc(S(=O)(=O)Nc3ccccn3)ccc2N1 | . | / | / | / | / | .
CSc1ccc(S(=O)(=O)Nc2ccc3c4c(cccc24)CC3)cc1 | 18µM | . | . | . | . | ?
CCc1nnc(NS(=O)(=O)c2ccc(NC(=S)NC(=O)c3ccc(OC)c(OC)c3)cc2)s1 | . | . | . | ? | . | .
Cc1ccccc1NC(=O)c1ccc(CNS(=O)(=O)c2ccc3c(c2)C(C)(C)C(=O)N3C)cc1 | . | . | / | . | . | .
CC(C)c1ccc(OCC(=O)NCCS(=O)(=O)N2CCN(c3ccc(F)cc3)CC2)cc1 | / | . | / | . | . | .
O=[N+]([O-])c1ccc(-c2ccc(S(=O)(=O)NCCN3CCCC3)cc2)cc1 | 16.4µM | . | . | . | . | .
SMILES | Nrf2 block | TrxR1 substrate | Mito fusion yeast | rTrxR1 inhibitor | mIDH1 inhibitor | A549 viability
CCc1ccc(CNC(=O)C2CCN(c3nnc(-n4c(C)ccc4C)s3)CC2)cc1 | ? | . | / | . | / | .
CCNc1ccc2noc3c2c1C(=O)c1ccccc1-3 | 20.6µM | . | . | . | . | ?
O=C(CCC1N=C2c3ccccc3N=C(SCc3ccccc3Cl)N2C1=O)NCc1ccco1 (stereo not drawn) | 18µM | . | . | . | . | ?
Cc1ccc(-c2nc(CSCC(=O)N3CCN(c4ccccn4)CC3)c(C)o2)cc1 | 16µM | . | . | . | . | .
CCc1ccc2ncc(S(=O)(=O)c3ccc(C)c(C)c3)c(N3CCCC3)c2c1 | 23.1µM | . | . | . | . | .
Cc1ccnc(NC(=S)N2CCN(c3cccc(C(F)(F)F)c3)CC2)c1 | 23.1µM | . | . | . | . | ?
COc1ccc(OC)c(/C=C/C(=O)Nc2cccc(S(=O)(=O)N3CCCC3)c2)c1 | 13µM | . | . | . | . | .
Cc1cccc(C(=O)Oc2ccccc2/C=N/NC(=O)c2ccc(NC(=O)C(C)(C)C)cc2)c1 | . | . | . | . | . | .
COc1ccc(CNS(=O)(=O)c2ccc(-c3cc(C(F)(F)F)on3)s2)cc1OC | ? | . | / | . | . | .
Cc1ccc(/C=C2\SC(=S)N(/N=C/c3cc([N+](=O)[O-])ccc3O)C2=O)o1 | . | . | . | 22µM | . | .
CC[n+]1cccc(Br)c1 | / | . | / | . | / | /
CCOc1ccc(S(=O)(=O)N2CCN(C(=S)NCc3ccccc3)CC2)cc1 | 25.9µM | . | . | . | . | .
NCCc1nnc(SCc2c(Cl)cccc2Cl)o1 | . | . | . | . | . | .
O=C(Nc1ccc(Cl)c(C(F)(F)F)c1)[C@@H]1CC=C[C@@H]2CCN(Cc3ccc(Cl)c(Cl)c3)C(=O)[C@@H]21 | 12µM | . | / | . | . | .
COc1ccccc1N1C(=O)C(Cl)=C(Nc2ccccc2O)C1=O | . | . | . | . | . | .
CC(C)(C)n1ncc2c(=O)n(Cc3ccccc3C(F)(F)F)cnc21 | / | . | / | . | / | /
N#Cc1ccccc1S(=O)(=O)N1CCN(S(=O)(=O)c2ccc3c(c2)OCCO3)CC1 | . | / | / | / | / | .
CC(=O)c1ccc(NC(=O)c2cc3c(=O)oc4ccc(C)cc4c3s2)cc1 | . | . | / | . | . | .
Cc1ccc(CSC2=Nc3ccccc3C3=NC(=O)CN23)cc1 | . | . | . | . | . | .
CCOC(=O)C1=C(C)NC2=C(C(=O)CCC2)C1c1cn(Cc2ccc(Cl)cc2Cl)nc1-c1ccccc1 (stereo not drawn) | ? | . | . | . | . | ?
Cc1cccc(C)c1OCCn1c(CCNC(=O)C2CCCCC2)nc2ccccc21 | . | . | / | . | . | .
O=[N+]([O-])c1ccc(/C=N\NS(=O)(=O)c2ccc(F)cc2)o1 | . | . | . | 32µM | . | .
CC(=O)N1c2ccc(S(=O)(=O)N3CCC(C(=O)Nc4ccccn4)CC3)cc2CC1C (stereo not drawn) | 18µM | . | . | . | . | .
COC(=O)c1cc(=O)n(-c2ccc(F)cc2)c(=Nc2ccc(F)cc2)s1 | 20.6µM | . | . | . | . | ?
